High-throughput results deposited in PubChem BioAssay by Sanford-Burnham Center for Chemical Genomics.
CYP2C9 inh = human CYP2C9 inhibition; 96,000 tested, 20% active; CYP2C9 Supersomes, luciferin-H conversion, luminescence; inhibition, % at 5 µM; P11712; AID 777;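 active = blocking of liver enzyme CYP2C9 beyond about 50% at 5 µM, limit read from the data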
CYP2C19 activ = cytochrome P450 2C19 (human) activation. P33261. recombinant CYP2C19, luciferin-H EGE luminescence; hits give high values; 0 = fully inhibited enzyme, 1 = untreated enzyme. activation factor at 5 µM. 96,000 tested, under 10 active;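 active = activation factor of at least 2 at 5 µM in the primary screen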
CYP2C19 inh = inhibitors of human CYP2C19; inhibition, % at 5 µM; CYP2C19 Supersomes, luciferin-H EGE luminescence, 30 min; P33261; AID 778; 96,000 tested, 21% active;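 active = CYP2C19 inhibition above a set limit at 5 µM in the primary screen, cut at about 50% in these data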
CYP2C9 act = CYP2C9 (human) activation; AID 1024; recombinant CYP2C9, luciferin-H conversion, luminescence; hits give high values; factor 1 = untreated enzyme, 0 = blocked; activation factor at 5 µM; 96,000 tested, 1.4% active;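 active = activation factor of 2 or more for CYP2C9 at a 5 µM dose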
Mac1 fbg inh = CD11b/CD18-fibrinogen binding inhibition; inhibition, % at 10 µM; AID 1497; 93,000 tested, 0.54% active; K562 CD11b/CD18 adhesion to fibrinogen, ATPlite luminescence; Mn2+ added to activate the integrin; P05107+P11215;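 active = primary inhibition of 50% or more at 10 µM, then 40% or more on retest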
Target sequence (P05107 whole entry, looked up, other chains not shown): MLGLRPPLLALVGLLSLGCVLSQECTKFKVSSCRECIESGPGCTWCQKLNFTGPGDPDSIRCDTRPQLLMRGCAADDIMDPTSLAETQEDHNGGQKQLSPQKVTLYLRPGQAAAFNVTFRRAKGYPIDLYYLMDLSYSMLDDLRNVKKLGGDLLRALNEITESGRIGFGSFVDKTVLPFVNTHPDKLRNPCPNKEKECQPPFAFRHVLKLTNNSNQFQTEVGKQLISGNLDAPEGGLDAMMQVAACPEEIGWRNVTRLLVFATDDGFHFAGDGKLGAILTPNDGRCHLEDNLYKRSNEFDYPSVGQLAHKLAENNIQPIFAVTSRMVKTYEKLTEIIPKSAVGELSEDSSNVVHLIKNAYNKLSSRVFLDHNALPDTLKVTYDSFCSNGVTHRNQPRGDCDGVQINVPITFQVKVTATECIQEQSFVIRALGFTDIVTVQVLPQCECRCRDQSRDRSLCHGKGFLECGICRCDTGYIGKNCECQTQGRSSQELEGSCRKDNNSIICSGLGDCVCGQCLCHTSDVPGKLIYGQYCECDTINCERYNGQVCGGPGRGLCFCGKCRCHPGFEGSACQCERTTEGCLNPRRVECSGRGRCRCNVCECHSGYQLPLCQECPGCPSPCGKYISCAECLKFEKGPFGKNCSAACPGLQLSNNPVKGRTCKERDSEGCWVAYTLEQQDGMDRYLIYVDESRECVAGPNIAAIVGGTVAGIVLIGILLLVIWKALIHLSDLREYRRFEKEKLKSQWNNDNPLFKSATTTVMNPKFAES
CD11b adhes enh = enhancers of human CD11b/CD18 binding to fibrinogen; P05107+P11215; K562 CD11b/CD18 adhesion to fibrinogen, ATPlite luminescence; activation, % at 10 µM; 93,000 tested, 0.07% active; AID 1499;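 active = 10 µM primary screen giving 50% or more activity, confirmed by 40% or more on retest at that dose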
Of the large screens only hits and unclear results are named; the others gave an inactive call. The list is not random: actives were taken first. Their share in the collection is about 28%.

O=C(COC(=O)CCC(=O)c1ccc(Cl)cc1)NCC1CCCO1 (configuration not stated)	CYP2C19 inh 59
O=C(O)COc1cccc2ccccc12	none
O=S(=O)(c1ccccc1)N1CCN(Cc2ccccc2C(F)(F)F)CC1	CYP2C9 inh 82.6, CYP2C19 inh 93.8
CCCC(=O)NC(Nc1ccc(S(=O)(=O)Nc2ncccn2)cc1)(C(=O)OCC)C(F)(F)F (configuration not stated)	none
CSc1nc(N2CCCC2)c2c(c1C#N)CC(C)(C)OC2	none
COC(=O)c1ccc(COc2ccccc2/C=C(\C#N)C(=O)Nc2c(C)cc(C)cc2C)cc1	none (no result: CYP2C9 inh, CYP2C19 activ, CYP2C19 inh, CYP2C9 act)
O=C(CSc1ncc(-c2ccccc2)n1-c1ccccc1)NCc1ccco1	CYP2C9 inh 74, CYP2C19 inh 50
CC(=O)NC(CC(=O)Nc1cccc(S(=O)(=O)N2CCCCC2)c1)c1ccccc1 (configuration not stated)	none
Cc1ccc(-c2nn(-c3ccccc3)cc2/C=C(\C#N)c2cccc(C#N)c2)o1	CYP2C9 inh 64
CCN=C1SC(CC(=O)Nc2ccccc2OCC)C(=O)N1CC (configuration not stated)	CYP2C19 inh 76
COc1cccc(C(=O)N2CCCc3ccccc32)c1	CYP2C19 inh 86.8
COc1ccccc1CNC(=O)CCS(=O)(=O)c1cccs1	CYP2C19 inh 83
Cc1cccc(C)c1Oc1nc(-c2ccccc2)ncc1S(=O)(=O)c1ccccc1	CYP2C9 inh 84.8
OC(COC(c1ccc(F)cc1)c1ccc(F)cc1)CN1CCc2ccccc2C1 (configuration not stated)	none (no result: CYP2C9 inh, CYP2C19 activ, CYP2C19 inh, CYP2C9 act)
c1ccc2c(-n3cccn3)cccc2c1	none
O=C(CCN1C(=O)S/C(=C\c2ccccc2)C1=O)Nc1ccc(S(=O)(=O)Nc2nccs2)cc1	CYP2C9 inh 64.7 (no result: Mac1 fbg inh, CD11b adhes enh)
CCC(Oc1ccc2c(c1)C(=O)CC(C)(C)O2)C(=O)NCCN1CCCCCC1 (configuration not stated)	none
Cc1ccc(NC(=O)c2cccc3c2-c2ccccc2C3=O)cc1C	CYP2C9 inh 68.4, CYP2C19 inh 83.5
CCOC(=O)c1c(NC(=O)COC(=O)Cn2c(C(F)(F)F)nc3ccccc32)sc(C)c1C	none
CN(C)c1nc(OCCNC(=O)Nc2ccccc2)nc(N2CCOCC2)n1	CYP2C9 inh 80.0, CYP2C19 inh 53.2
CC1CCc2sc3ncn4nc(C(=O)NCc5ccco5)nc4c3c2C1 (configuration not stated)	none
O=C(Nc1ccc(Cl)cc1)N1CCC(c2nc(-c3ccc(F)cc3)no2)CC1	none
CS(=O)(=O)N(Cc1ccccc1)c1ccc(C(=O)N2CCOCC2)cc1	none
COC(=O)CN(c1ccc(F)cc1)S(=O)(=O)c1ccc2c(c1)OCCO2	CYP2C9 inh 54
CC(C)CC(c1nnnn1C1CCCC1)N1CCN(c2ccccc2F)CC1 (configuration not stated)	none
O=C(Nc1ccc(F)cc1)C1CCCCC1	none
O=C(N/N=C(\c1ccccc1)c1cccnc1)C(O)(c1ccccc1)c1ccccc1	CYP2C9 inh 66.6 (no result: Mac1 fbg inh, CD11b adhes enh)
CCOC(=O)Cc1c(C)nc2c(-c3ccccc3OC)c(C)nn2c1C	none (no result: Mac1 fbg inh, CD11b adhes enh)
O=C(COc1ccc(S(=O)(=O)N2CCCCC2)cc1)NCc1cccnc1	CYP2C9 inh 59.8
CCCOc1ccc(N2C(=O)CC(N3CCC(c4nncn4CC)CC3)C2=O)cc1 (configuration not stated)	CYP2C9 inh 64.1
O=C(COc1ccc2oc(-c3ccccc3)cc(=O)c2c1)NCc1ccco1	CYP2C9 inh 57.5
COc1ccc(C2CC(c3cccs3)=NN2c2nc(-c3ccccc3)cs2)cc1OC (configuration not stated)	CYP2C9 inh 74, CYP2C19 inh 86
COc1ccc(NS(=O)(=O)c2cccc(C(=O)OCC(=O)Nc3cc(C)on3)c2)cc1	CYP2C9 inh 71.2
COc1cc(C(=O)N2CCC(O)(c3ccccc3)CC2)cc(OC)c1OC	CYP2C9 inh 79, CYP2C19 inh 66
Cc1nn(-c2ccccc2)c2c1C1(C(=O)N3c4c(cccc41)C(C)CC3(C)C)C(C#N)=C(N)O2 (configuration not stated)	CYP2C9 inh 97.1, CYP2C19 inh 75.8
COC(=O)c1ccc(CSc2nnnn2-c2ccc(C)cc2C)o1	CYP2C9 inh 86, CYP2C19 inh 90
CC(C)c1nnc(NC(=O)CC(=O)Nc2ccccc2C(=O)O)s1	none
Cc1c(NC(=S)NC(=O)C(C)(C)C)cccc1[N+](=O)[O-]	none (no result: CYP2C9 inh, CYP2C19 activ, CYP2C19 inh, CYP2C9 act)
O=C(c1ccc(Cl)cc1)C1CCN(C(=O)NC2CCCCC2)CC1	CYP2C9 inh 84.7, CYP2C19 inh 92.9
Cn1c(=O)oc2cc(S(=O)(=O)N3CCCC(C(=O)NCc4ccc5c(c4)OCO5)C3)ccc21 (configuration not stated)	CYP2C9 inh 68
CC(=O)N1CCN(c2nnnn2-c2ccccc2)CC1	none
O=C(OCC(=O)N1CCN(C(=O)c2ccco2)CC1)c1ccccc1C(=O)c1ccc(Cl)cc1	none
O=C(CNC(=O)c1cccs1)NCCN1CCN(c2ccccc2F)CC1	none
CC(C)C(OC(=O)c1cc2sccc2n1C)C(=O)NCC1CCCO1 (configuration not stated)	CYP2C19 inh 56.5
COc1ccc(CCN2C(=O)CC(N3CCN(S(=O)(=O)c4ccccc4)CC3)C2=O)cc1 (configuration not stated)	none
CN(C)C(=O)c1snnc1-c1ccccc1	none
Cc1cc(C(=O)CSc2nnc(-c3cccs3)o2)c(C)n1-c1ccccc1	CYP2C9 inh 89, CYP2C19 inh 66
CC(=O)NC1(c2ccc(F)cc2)CCN(C(=O)Nc2ccc(F)cc2F)CC1	none (no result: Mac1 fbg inh, CD11b adhes enh)
COc1cccc(C(=O)Cn2c(N3CCOCC3)nc3c2c(=O)n(C)c(=O)n3C)c1	none
CCOc1ccc(C(=O)NCc2cccs2)cc1	CYP2C19 inh 66.9
CCOc1cc(N2CCOCC2)c(OCC)cc1NC(=O)COc1ccc2ccc(=O)oc2c1	none (no result: CYP2C9 inh, CYP2C19 activ, CYP2C19 inh, CYP2C9 act)
O=C1NCN(c2ccccc2)C12CCN(c1nnnn1-c1ccccc1)CC2	CYP2C19 inh 58
O=C(COc1ccccc1-c1ccccc1)NCc1cccc(Cl)c1	none (no result: CYP2C9 inh, CYP2C19 activ, CYP2C19 inh, CYP2C9 act)
CCOC(=O)c1nnn(-c2nonc2N)c1CNC(C)C	none
COc1ccc(N(CC(=O)NC(C)(C)C)S(=O)(=O)c2ccccc2)cc1OC	none
Cc1ccc(C)c(-n2nnnc2SCC(=O)Nc2c(C)n(C)n(-c3ccccc3)c2=O)c1	none
CCCCCn1c(CCNC(=O)c2cccs2)nc2ccccc21	CYP2C9 inh 92, CYP2C19 inh 96
CSc1c(-c2ccccc2)nc2ccc(Cl)cc2c1C(=O)O	CYP2C9 inh 81
COc1ccc(CSc2nnc3n(C)c(=O)c4c5c(sc4n23)CCCC5)cc1	none
COC(=O)COC(=O)CC(CC(N)=O)c1ccccc1 (configuration not stated)	none
CCOc1cccc(Oc2ccc(C(F)(F)F)cn2)c1	none
N#C/C(=C(/O)CSc1ccccc1C(=O)O)c1nc2ccccc2s1	none
